PubChem BioAssay
The source made the active and inactive calls.

Assay: osmotic lysis modulators in infected erythrocytes, primary screen, PSAC antagonist project, cell-based, P. falciparum Indochina, OD700, 3 h (AID 1156)
Conditions: higher = more signal, called active from +8 up or from −8 down

z-score, inactive:
CC1CC/C=C\[C@H]2OC34C=CCN(Cc5ccccc5)C(=O)[C@H]3N(CCCCCO)C(=O)[C@@H]4C2C(=O)O1 (stereo partly specified) -0.692, COCCOC(=O)N1C(=O)[C@@]2(c3cc(C#CCNC(N)=O)ccc31)[C@H](C(=O)N1CCc3cc(OC)c(OC)cc3C1)[C@H]1C(=O)O[C@H](c3ccccc3)[C@H](c3ccccc3)N1[C@@H]2c1ccc(OCCO)cc1 0.695, O=C1OCCC/C=C\[C@H]2OC34C=CCN(Cn5nnc6ccccc65)C(=O)[C@H]3N(CCCCCO)C(=O)[C@@H]4C12 (stereo partly specified) -0.212, O=C(O)[C@@]1(Cc2ccccc2)N=C(c2ccc(OCCCO)cc2)O[C@H]1c1ccccc1 -0.466, Cc1ccc(S[C@]2(C(=O)NC3CC3)CC(=O)N(C3CCCCC3)[C@@H]2c2ccc(CO)cc2I)cc1 -0.0504, O=C/C=C/c1ccc2c(c1)OCO2 0.321, CC(C)(C)OC(=O)CC[C@@]1(C(=O)O)N=C(c2ccc(OCCCO)cc2)O[C@@H]1c1ccccc1N=[N+]=[N-] 1.79, COCCOC(=O)N1C(=O)[C@@]2(c3cc(C#CCC(C(=O)OC)C(=O)OC)ccc31)[C@H](C(=O)N1CCN(c3ncccn3)CC1)[C@H]1C(=O)O[C@H](c3ccccc3)[C@H](c3ccccc3)N1[C@@H]2c1ccc(OCCO)cc1 -0.153, COCCOC(=O)N1C(=O)[C@@]2(c3cc(C#CCC(C(=O)OC)C(=O)OC)ccc31)[C@H](c1ccc(O)cc1)N1[C@H](c3ccccc3)[C@H](c3ccccc3)OC(=O)[C@H]1[C@@H]2C(N)=O 0.0021, C=CCOC(=O)[C@@H]1[C@H]2C(=O)O[C@H](c3ccccc3)[C@H](c3ccccc3)N2[C@H](c2ccc(OCCOC(=O)[C@@H]3C[C@@H]4C(=O)NCC(=O)N4[C@@H]3c3cccc(OCCO)c3)cc2)[C@@]12C(=O)Nc1ccc(I)cc12 1.64, C#CCN(C(/C=C/c1ccccc1)CO)C(C(=O)O)c1ccccc1 (stereo unspecified) -0.168, COC(=O)[C@@]1(Cc2ccc(F)cc2)[C@H]2c3cc(C(=O)N4CCCC4)n(Cc4cccc5ccccc45)c3C[C@H]2CN1C(=O)c1ccccc1 1.22, CC(C)CNC(=O)[C@@H]1c2ccccc2C(=O)N(Cc2cc(C(F)(F)F)cc(C(F)(F)F)c2)[C@H]1c1ccc(CO)cc1 0.173, COc1cc2c(cc1OC)CN(C(=O)[C@@H]1[C@H]3C(=O)O[C@H](c4ccccc4)[C@H](c4ccccc4)N3[C@H](c3ccccc3OCCO)[C@@]13C(=O)Nc1ccc(C#CCNC(N)=O)cc13)CC2 0.333, COC(=O)c1ccc(C(O)C2C=CC3C(=O)N(c4ccccc4)C(=O)C3N2Nc2ccc(C#N)cc2)o1 (stereo unspecified) 1.36, CC(=O)NCCCC[C@@H]1NC(=O)[C@@H]2C[C@H](C(=O)NCCCCCCNC(=O)CS)[C@H](c3ccc(O)cc3)N2C1=O -1.8, O=c1cccc(C=Cc2ccccc2)o1 0.488, COc1ccc([Si](C)(C)[C@@H]2[C@@H](CC(=O)N3CCC[C@H]3CO)O[C@]3(C(=O)N(C)c4c(Br)cc(C)cc43)[C@H]2C)cc1 0.405, CC(C)N1C(=O)[C@@]2(c3ccc([N+](=O)[O-])cc3)CC(=O)N(CC34CC5CC(CC(C5)C3)C4)[C@@H]2c2ccc(CO)cc21 0.0625, COC(=O)[C@@]1(Cc2ccccc2)N=C(c2ccc(OCCCO)cc2)O[C@H]1c1ccccc1N=[N+]=[N-] 1.79, N#Cc1ccc(NN2C(C(O)c3ccc([N+](=O)[O-])cc3)C=CC3C(=O)N(c4ccccc4)C(=O)C32)cc1 (stereo unspecified) 0.362, [N-]=[N+]=Nc1ccccc1[C@@H]1OC(c2ccc(OCCCO)cc2)=N[C@]1(CCS(=O)(=O)c1ccccc1)C(=O)N1CCOCC1 0.736, O=C(O)[C@H]1C[C@H]2C(=O)NCC(=O)N2[C@H]1c1ccc(O)cc1 -2.6, O=c1cccc(CCc2ccccc2)o1 -0.13, CCN(CC)c1ccc(N2CC=CC34O[C@@H]5C=CCCOC(=O)C5[C@H]3C(=O)N(CCCCCO)[C@@H]4C2=O)cc1 (stereo partly specified) 1.11, COCCCNC(=O)[C@@]1(c2ccc([N+](=O)[O-])cc2)CC(=O)N(CC23CC4CC(CC(C4)C2)C3)[C@@H]1c1ccc(CO)cc1 1.47, [N-]=[N+]=NCc1ccccc1C[C@]1(C(=O)NCC(O)CO)N=C(c2ccc(OCCCO)cc2)O[C@H]1c1ccccc1N=[N+]=[N-] (stereo partly specified) 2.92, [N-]=[N+]=NCc1ccccc1[C@@H]1OC(c2ccc(OCCCO)cc2)=N[C@]1(Cc1ccccc1N=[N+]=[N-])C(=O)NCc1ccccc1 3.79, O=C1OCC=C[C@H]2OC34C=CCN(c5ccc(Cl)cc5)C(=O)[C@H]3N(CCCCCCO)C(=O)[C@@H]4[C@@H]12 (stereo partly specified) 0.497, CC(C)C[C@@H]1NC(=O)[C@H]2C[C@@H](C(=O)NCCCCCNC(=O)CS)[C@@H](c3cccc(OCCO)c3)N2C1=O -0.47, COC(=O)[C@@]1(Cc2ccccc2)[C@H]2c3cc(C(=O)N4CCCC4)n(Cc4ccc(C)o4)c3C[C@H]2CN1C(=O)c1ccccc1 0.278, O=C1c2ccccc2[C@@]2(Cc3ccccc3N(Cc3ccccc3)C2=O)[C@H](c2ccc(CO)cc2)N1C1CCCCC1 0.105, COc1ccccc1CN1C(=O)c2ccccc2[C@@H](C(=O)NCCN2CCOCC2)[C@@H]1c1ccc(CO)cc1 1.56, COc1cccc(C(=O)O[C@H]2CC[C@]3(C)C4=C(CCC3C2(C)C)[C@]2(C)CC[C@H]([C@H](C)CCCC(C)C)[C@@]2(C)CC4)c1 (stereo partly specified) -0.306, C[C@H]1NC(=O)[C@H](Cc2ccccc2)NC(=O)[C@@]23C(=O)N[C@@H](Cc4ccccc4)C2[C@H](C)[C@@]2(C)O[C@H]2C3/C=C/C/C=C\CNC1=O (stereo partly specified) -0.112, CS(=O)(=O)CCOC(=O)C1=CC(CCCO)=CC(c2cccs2)N(Cc2cc3c(cc2Br)OCO3)C=C1C(=O)OCCS(C)(=O)=O (stereo unspecified) 1.85
